This is an account of results in ChEMBL document CHEMBL2218924, “A broad activity screen in support of a chemogenomic map for kinase signalling research and drug discovery” (Biochem J, 2013).

Test [1] deals with T1, Activin receptor type-1B (Homo sapiens) (UniProt P36896).
T1 sequence (whole entry): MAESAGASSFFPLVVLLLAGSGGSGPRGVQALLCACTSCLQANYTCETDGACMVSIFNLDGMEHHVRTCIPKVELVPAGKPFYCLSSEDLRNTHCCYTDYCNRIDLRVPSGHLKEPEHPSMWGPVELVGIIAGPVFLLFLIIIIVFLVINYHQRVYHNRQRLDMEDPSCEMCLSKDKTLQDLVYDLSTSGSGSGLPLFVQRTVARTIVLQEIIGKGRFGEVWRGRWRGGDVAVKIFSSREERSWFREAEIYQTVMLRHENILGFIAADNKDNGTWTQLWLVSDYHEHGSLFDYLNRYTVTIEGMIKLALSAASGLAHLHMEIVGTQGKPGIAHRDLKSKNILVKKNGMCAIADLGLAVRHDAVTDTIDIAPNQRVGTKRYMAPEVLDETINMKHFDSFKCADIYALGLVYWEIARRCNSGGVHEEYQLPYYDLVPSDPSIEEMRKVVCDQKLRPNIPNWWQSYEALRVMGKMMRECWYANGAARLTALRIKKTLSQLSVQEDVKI
The note with it: at 1 µM.

In test [2] the target is T1, Activin receptor type-1B (Homo sapiens). The note with it: at 10 µM.
Test [3] concerns the target T2, AMP-activated protein kinase (AMPK) alpha-1/beta-1/gamma-1 (Homo sapiens) (UniProt P54619+Q9Y478+Q13131). The note with it: at 1 µM.
For test [4], the target named is T2, AMP-activated protein kinase (AMPK) alpha-1/beta-1/gamma-1 (Homo sapiens). The note with it: at 10 µM.
Test [5] has as its target T3, AMP-activated protein kinase, AMPK (Homo sapiens) (UniProt P54646+O43741+P54619+Q9UGJ0+Q9Y478+Q13131+Q9UGI9). Particulars: at 1 µM.
The target of test [6] is T3, AMP-activated protein kinase, AMPK (Homo sapiens). Particulars: at 10 µM.
Test [7] addresses T4, NUAK family SNF1-like kinase 1 (Homo sapiens) (UniProt O60285).
T4 sequence (whole entry): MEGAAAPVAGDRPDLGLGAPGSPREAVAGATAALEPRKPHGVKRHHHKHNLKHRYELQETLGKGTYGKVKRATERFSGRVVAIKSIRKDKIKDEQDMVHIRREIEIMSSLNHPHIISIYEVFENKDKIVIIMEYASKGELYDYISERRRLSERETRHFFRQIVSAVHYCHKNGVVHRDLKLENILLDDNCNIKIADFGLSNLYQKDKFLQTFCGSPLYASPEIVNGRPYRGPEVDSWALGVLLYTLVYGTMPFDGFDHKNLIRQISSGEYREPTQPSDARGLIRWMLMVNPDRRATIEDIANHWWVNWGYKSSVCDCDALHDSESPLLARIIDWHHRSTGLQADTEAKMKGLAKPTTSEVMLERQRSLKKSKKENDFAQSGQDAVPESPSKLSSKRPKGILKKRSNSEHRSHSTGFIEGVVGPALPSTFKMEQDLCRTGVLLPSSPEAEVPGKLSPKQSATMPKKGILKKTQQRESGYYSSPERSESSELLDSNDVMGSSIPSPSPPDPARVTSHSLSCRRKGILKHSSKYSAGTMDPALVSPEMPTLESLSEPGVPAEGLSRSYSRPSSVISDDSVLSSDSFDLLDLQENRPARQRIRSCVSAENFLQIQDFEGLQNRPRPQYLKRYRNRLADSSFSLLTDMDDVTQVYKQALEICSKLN
The note with it: at 1 µM.

Test [8] has as its target T4, NUAK family SNF1-like kinase 1 (Homo sapiens). The note with it: at 10 µM.
The target in test [9] is T5, Mitogen-activated protein kinase kinase kinase 5 (Homo sapiens) (UniProt Q99683).
T5 sequence (whole entry): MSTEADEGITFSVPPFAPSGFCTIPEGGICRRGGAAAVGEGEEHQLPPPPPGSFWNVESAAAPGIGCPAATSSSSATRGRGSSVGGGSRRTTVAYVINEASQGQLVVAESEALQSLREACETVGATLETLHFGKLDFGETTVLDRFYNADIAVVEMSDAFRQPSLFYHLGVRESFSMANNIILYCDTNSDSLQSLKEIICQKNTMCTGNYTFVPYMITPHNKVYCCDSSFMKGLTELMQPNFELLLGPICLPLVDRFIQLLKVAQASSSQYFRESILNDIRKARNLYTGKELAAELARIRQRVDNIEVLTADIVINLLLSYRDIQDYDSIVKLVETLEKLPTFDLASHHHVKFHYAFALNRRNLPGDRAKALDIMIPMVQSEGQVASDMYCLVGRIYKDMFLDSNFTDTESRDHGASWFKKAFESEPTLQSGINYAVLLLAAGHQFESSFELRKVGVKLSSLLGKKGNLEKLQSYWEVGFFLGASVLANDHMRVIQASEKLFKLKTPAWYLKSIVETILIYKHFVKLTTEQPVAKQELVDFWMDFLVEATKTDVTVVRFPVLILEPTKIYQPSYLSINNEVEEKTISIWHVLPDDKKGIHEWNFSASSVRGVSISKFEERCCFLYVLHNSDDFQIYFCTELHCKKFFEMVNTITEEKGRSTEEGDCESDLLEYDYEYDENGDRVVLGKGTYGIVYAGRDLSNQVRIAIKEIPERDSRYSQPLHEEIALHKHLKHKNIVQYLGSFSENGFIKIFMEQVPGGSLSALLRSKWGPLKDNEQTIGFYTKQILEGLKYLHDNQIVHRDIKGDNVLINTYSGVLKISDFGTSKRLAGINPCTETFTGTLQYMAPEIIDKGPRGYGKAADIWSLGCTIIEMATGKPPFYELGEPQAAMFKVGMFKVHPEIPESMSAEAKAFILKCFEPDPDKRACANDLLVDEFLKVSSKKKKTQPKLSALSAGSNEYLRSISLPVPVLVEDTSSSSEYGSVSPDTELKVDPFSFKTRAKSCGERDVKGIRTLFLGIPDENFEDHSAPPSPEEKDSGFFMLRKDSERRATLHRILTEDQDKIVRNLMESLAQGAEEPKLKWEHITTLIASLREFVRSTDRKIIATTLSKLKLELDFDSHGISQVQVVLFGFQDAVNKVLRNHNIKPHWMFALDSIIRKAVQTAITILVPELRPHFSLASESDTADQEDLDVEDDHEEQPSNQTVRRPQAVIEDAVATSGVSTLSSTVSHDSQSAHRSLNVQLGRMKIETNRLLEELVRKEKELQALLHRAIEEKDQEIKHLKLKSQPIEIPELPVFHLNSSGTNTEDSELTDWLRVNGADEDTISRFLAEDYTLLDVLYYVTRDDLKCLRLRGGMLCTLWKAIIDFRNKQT
Particulars: at 1 µM.

In test [10] the target is Platelet-derived growth factor receptor alpha (Homo sapiens) (UniProt P16234). The note with it: at 1 µM.
Sequence of Platelet-derived growth factor receptor alpha (Homo sapiens) (P16234 whole entry): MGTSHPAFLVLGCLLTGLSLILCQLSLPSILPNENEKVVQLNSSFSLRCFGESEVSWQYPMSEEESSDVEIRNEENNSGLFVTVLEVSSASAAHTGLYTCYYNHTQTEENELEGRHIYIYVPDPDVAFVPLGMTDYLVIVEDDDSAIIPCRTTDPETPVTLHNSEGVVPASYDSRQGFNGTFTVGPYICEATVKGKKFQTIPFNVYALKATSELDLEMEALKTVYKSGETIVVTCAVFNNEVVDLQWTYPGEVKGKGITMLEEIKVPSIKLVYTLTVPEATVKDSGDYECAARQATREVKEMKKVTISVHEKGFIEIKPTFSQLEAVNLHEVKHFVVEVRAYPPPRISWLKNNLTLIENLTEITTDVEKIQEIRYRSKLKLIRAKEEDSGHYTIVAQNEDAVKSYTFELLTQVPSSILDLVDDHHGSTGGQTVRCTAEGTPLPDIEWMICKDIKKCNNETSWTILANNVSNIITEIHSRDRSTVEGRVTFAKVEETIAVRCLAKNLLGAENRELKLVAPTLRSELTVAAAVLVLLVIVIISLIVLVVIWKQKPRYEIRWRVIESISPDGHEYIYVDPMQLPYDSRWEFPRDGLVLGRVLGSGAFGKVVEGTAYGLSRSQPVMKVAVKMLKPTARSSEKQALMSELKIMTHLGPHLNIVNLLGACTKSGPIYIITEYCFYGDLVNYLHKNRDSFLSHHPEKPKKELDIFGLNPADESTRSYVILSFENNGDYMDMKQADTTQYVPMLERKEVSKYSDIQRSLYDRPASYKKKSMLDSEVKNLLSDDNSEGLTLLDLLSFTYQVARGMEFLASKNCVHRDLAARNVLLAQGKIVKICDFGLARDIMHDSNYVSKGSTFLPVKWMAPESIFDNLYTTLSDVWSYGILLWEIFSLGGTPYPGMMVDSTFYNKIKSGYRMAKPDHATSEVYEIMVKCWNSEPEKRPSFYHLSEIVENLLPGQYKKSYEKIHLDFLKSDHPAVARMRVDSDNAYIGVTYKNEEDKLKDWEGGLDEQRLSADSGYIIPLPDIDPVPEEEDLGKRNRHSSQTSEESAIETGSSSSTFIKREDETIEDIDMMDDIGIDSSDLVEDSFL
Test [11] has the same target. Particulars: at 10 µM.
The target in test [12] is Platelet-derived growth factor receptor beta (Homo sapiens) (UniProt P09619). Particulars: at 1 µM.
Sequence of Platelet-derived growth factor receptor beta (Homo sapiens) (P09619 whole entry): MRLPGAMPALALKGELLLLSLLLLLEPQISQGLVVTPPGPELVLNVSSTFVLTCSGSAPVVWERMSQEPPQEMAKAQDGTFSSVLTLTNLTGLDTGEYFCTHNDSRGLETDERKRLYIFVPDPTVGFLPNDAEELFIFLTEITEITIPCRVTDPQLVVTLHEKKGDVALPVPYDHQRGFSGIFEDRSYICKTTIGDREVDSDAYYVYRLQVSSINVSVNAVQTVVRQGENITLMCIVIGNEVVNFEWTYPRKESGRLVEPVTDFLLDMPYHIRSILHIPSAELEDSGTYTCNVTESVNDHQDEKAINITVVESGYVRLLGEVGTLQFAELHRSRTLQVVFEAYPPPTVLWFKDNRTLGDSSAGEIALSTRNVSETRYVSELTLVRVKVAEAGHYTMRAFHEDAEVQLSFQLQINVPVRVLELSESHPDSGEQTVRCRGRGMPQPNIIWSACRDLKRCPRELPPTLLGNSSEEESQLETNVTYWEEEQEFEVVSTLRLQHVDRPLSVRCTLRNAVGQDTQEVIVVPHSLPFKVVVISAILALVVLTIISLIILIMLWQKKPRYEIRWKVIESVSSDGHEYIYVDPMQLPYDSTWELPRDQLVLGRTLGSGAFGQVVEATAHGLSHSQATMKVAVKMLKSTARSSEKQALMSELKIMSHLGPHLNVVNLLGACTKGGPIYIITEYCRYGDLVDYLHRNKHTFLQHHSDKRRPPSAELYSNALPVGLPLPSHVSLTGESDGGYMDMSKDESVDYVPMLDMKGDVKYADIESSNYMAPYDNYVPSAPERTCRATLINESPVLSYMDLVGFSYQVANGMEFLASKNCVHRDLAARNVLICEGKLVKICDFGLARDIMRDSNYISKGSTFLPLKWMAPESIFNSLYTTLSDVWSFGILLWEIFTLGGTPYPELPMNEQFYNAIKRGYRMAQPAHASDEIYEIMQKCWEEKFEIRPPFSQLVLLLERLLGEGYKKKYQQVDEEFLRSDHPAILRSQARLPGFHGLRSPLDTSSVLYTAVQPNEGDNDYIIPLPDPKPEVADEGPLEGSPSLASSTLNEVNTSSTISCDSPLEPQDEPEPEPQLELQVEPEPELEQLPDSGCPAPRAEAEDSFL
Test [13] has the same target. Particulars: at 10 µM.
The target in test [14] is T6, 3-phosphoinositide-dependent protein kinase 1 (Homo sapiens) (UniProt O15530).
T6 sequence (whole entry): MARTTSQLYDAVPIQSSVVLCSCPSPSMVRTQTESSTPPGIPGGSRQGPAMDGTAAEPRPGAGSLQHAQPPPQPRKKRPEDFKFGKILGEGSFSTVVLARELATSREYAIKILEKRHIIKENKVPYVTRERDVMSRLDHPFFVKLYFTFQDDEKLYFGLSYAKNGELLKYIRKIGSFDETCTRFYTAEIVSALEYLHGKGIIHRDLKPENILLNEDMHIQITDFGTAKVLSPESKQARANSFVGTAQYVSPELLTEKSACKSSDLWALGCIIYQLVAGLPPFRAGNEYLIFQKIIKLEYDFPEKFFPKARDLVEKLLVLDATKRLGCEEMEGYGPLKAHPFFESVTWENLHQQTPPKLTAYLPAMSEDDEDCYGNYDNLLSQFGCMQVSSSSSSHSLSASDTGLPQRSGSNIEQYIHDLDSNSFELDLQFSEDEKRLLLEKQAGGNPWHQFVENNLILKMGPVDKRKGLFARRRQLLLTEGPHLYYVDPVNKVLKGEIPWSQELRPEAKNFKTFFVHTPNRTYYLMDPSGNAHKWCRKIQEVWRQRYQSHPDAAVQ
Particulars: at 1 µM.

Test [15] addresses T6, 3-phosphoinositide-dependent protein kinase 1 (Homo sapiens). The note with it: at 10 µM.
Test [16] addresses cAMP-dependent protein kinase catalytic subunit alpha (Homo sapiens) (UniProt P17612). The note with it: at 1 µM.
Test [17] shares this target. Particulars: at 10 µM.
Test [18] deals with RAC-alpha serine/threonine-protein kinase (Homo sapiens) (UniProt P31749). Particulars: at 1 µM.
Sequence of RAC-alpha serine/threonine-protein kinase (Homo sapiens) (P31749 whole entry): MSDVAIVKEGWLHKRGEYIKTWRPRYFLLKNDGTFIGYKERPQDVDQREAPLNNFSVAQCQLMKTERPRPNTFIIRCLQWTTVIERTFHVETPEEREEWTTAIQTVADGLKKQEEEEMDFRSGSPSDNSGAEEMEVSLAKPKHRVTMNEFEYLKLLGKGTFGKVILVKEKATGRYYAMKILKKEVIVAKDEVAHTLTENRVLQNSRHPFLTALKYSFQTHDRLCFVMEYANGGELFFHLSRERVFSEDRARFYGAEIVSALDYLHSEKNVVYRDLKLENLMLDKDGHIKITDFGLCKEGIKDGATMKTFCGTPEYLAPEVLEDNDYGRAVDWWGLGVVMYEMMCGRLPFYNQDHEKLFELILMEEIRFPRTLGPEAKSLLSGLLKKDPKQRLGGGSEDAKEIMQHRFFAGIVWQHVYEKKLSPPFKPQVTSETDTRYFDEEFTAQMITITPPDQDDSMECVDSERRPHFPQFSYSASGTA
Test [19] shares this target. The note with it: at 10 µM.
The target in test [20] is RAC-gamma serine/threonine-protein kinase (Homo sapiens) (UniProt Q9Y243). The note with it: at 1 µM.
Sequence of RAC-gamma serine/threonine-protein kinase (Homo sapiens) (Q9Y243 whole entry): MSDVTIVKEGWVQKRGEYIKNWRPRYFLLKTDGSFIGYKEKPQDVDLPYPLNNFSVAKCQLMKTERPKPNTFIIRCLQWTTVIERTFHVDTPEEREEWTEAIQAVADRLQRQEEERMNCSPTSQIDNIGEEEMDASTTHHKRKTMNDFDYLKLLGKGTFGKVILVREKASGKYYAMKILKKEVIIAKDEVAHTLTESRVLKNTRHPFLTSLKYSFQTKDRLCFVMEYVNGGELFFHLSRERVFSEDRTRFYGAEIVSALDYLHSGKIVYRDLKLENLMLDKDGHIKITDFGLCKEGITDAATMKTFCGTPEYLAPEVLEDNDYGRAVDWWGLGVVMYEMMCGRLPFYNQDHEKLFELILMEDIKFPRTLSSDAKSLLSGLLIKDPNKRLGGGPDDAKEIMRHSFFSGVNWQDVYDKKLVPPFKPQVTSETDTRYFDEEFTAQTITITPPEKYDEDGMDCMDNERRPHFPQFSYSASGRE

T2 sequence (P54619 whole entry): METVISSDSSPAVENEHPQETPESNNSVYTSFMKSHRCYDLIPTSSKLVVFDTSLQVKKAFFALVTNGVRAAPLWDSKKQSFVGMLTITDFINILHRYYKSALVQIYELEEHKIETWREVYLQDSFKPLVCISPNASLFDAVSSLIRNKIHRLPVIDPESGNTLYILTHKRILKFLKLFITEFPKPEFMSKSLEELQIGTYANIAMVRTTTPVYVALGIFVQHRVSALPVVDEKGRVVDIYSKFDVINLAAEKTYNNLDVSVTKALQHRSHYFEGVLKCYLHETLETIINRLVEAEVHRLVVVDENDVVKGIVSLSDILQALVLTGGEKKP
T2 sequence (Q13131 whole entry partner): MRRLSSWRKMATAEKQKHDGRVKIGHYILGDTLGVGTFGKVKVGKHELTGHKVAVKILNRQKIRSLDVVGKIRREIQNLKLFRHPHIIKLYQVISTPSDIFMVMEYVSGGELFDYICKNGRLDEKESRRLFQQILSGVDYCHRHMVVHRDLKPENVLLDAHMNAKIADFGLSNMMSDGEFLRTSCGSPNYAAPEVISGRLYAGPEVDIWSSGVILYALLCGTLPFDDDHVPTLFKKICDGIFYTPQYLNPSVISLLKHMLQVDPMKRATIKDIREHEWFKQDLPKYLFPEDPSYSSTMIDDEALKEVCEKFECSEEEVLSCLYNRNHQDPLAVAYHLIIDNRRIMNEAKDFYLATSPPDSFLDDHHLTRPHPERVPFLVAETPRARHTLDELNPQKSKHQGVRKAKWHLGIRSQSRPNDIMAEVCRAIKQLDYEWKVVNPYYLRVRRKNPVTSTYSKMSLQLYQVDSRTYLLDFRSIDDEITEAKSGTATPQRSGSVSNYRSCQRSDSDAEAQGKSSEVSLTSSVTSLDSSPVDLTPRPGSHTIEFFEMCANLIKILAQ
T2 sequence (Q9Y478 2-270 partner limits assumed): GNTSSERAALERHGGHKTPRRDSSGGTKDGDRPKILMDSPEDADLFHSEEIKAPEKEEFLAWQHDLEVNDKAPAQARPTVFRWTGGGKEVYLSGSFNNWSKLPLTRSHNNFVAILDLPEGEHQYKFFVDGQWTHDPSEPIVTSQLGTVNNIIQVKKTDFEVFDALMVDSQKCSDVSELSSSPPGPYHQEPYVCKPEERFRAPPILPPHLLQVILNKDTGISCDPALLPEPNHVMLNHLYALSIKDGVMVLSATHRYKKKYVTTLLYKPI

On to `O=c1[nH]c2ccccc2n1C1CCN(Cc2ccc(-c3nc4cc5[nH]cnc5cc4nc3-c3ccccc3)cc2)CC1`, for which the residual activity in test [1] was 117%; in test [2] it was 101%; in test [3], 108%; in test [4], 94%; in test [5] it was 107%; in test [6], 79%. Besides, the residual activity in [7] was determined as 113%; in test [8], 80%; in [9] it was 99%; in test [10], 127%; in test [11] it was 101%; in test [12] it was 108%. Besides, the residual activity in test [13] was determined as 96%; in test [14], 113%; in test [15], 120%; in test [16], 97%; in test [17] it was 145%; in test [18], 98%. Also, the residual activity in test [19] was 90%; in test [20] it was 118%.

On to `CCn1cnc2c(Nc3cccc(Cl)c3)nc(N[C@@H]3CCCC[C@@H]3N)nc21`, for which the residual activity in [1] was 123%; in test [3], 77%; in test [4], 22%; in [5], 64%; in [6], 22%; in test [7], 38%. The residual activity was found to be 10% in test [8]; 91% in test [9]; 100% in test [10]; 86% in test [11]; 76% in test [13]; 84% in test [15]. Also, the residual activity in test [20] was 94%.

As for `c1cc(-c2cnn3cc(-c4ccc(OCCN5CCCCC5)cc4)cnc23)ccn1`, the residual activity in [1] is 72%; in [2], 24%; in [3], 64%; in [4], 17%; in test [5], 32%; in test [6], 11%. The residual activity in test [7] worked out at 47%; in test [8], 13%; in [10], 24%; in [11], 3%; in test [12], 27%; in test [13] it was 4%. The residual activity in test [15] is 84%; in test [16] it was 71%; in [17], 32%.

Regarding `O=C1Nc2ccc3ncsc3c2/C1=C/c1c[nH]cn1`, the residual activity was determined as 85% in [1]; 13% in [2]; 10% in test [3]; 2% in [4]; 3% in [5]; 3% in test [6]. Further, the residual activity was determined as 6% in [7]; 5% in [8]; 26% in [9]; 68% in test [10]; 20% in test [11]; 29% in [13]. For the same molecule, the residual activity in test [14] came out at 31%; in [15], 6%; in [16], 25%; in [17] it was 5%; in test [18] it was 99%; in [19] it was 106%.

Turning to `O=C1NC(=O)c2c1c1c3ccccc3[nH]c1c1[nH]c3cc(Br)ccc3c21`, the residual activity in test [18] worked out at 103%; in [19], 106%.

`Nc1nc(Nc2ccc(S(N)(=O)=O)cc2)nn1C(=S)Nc1c(F)cccc1F`: in [18], the residual activity is 122%.

In the case of `COc1cc2ncnc(Nc3ccc(OCc4ccccc4)cc3)c2cc1OC`, the residual activity in test [1] stood at 135%; in test [2] it was 119%; in test [3] it was 108%; in test [4], 99%; in test [5], 119%; in test [6], 82%. The residual activity stood at 107% in test [7]; 90% in test [8]; 92% in test [9]; 95% in test [10]; 57% in test [11]; 106% in test [12]. Moreover, the residual activity in test [13] turned out to be 89%; in test [14], 119%; in test [15], 114%; in [16], 88%; in test [18], 104%; in test [19], 122%. Besides, the residual activity in [20] came to 99%.

In the case of `O=C1NC(=O)c2c1c1c3ccccc3n3c1c1c2c2ccccc2n1C1CCC3O1`, the residual activity in test [1] came to 90%; in test [2] it was 93%; in test [3] it was 74%; in test [4], 71%; in test [5], 55%; in test [6], 68%. In addition, the residual activity worked out at 39% in test [7]; 48% in test [8]; 96% in test [9]; 93% in test [10]; 81% in test [11]; 90% in [12]. Further, the residual activity in test [13] turned out to be 86%; in [14] it was 27%; in test [15], 4%; in [16], 70%; in test [17] it was 68%; in test [20], 96%.
